The results in this text go back to PubChem BioAssay.

In test [1] the test system is Plasmodium falciparum Sir2 (PF13_0152, Sir2A). Kind of test: Plasmodium falciparum Sir2A binding compounds – biochemical, small-molecule microarray, 635 nm fluorescence, primary screen (AID 1098).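 Also: score merges spot fluorescence intensity with its signal-to-noise ratio.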 The following applies: fluorescence 635 nm, higher = more signal.
Test [2] can be described thus: probe aDKK1 binding to arrayed compounds – biochemical, biotinylated probe, 635/667 nm fluorescence, primary screen (AID 1099).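 Also: score merges 667nm spot fluorescence with signal to noise across triplicate slides.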 The following applies: small-molecule microarray, higher = more signal.
The nature of test [3]: probe aCHRDL2 binding to arrayed compounds – biochemical, biotinylated probe, 635/667 nm fluorescence, primary screen (AID 1100). Particulars: small-molecule microarray, higher = more signal.
Test [4] is described as follows: change in splice reporter luminescence, either direction, cell-based, HEK293, spliceosome inhibition project, primary screen (AID 1101).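 Also: HEK293 cells carrying a splicing-competent luciferase reporter gene; test concentration not given here.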 The following applies: HEK293 splicing luciferase reporter, 24 h, higher = more signal, called active from +8 up or from −8 down.
Test [5] deals with Fibroblast growth factor 10 (Homo sapiens) (UniProt O15520). The test is described as follows: compounds binding fibroblast growth factor 10 – biochemical, small-molecule microarray, 635 nm fluorescence, primary screen (AID 1102). Particulars: FGF10 binding, fluorescence 635 nm, higher = more signal.
Fibroblast growth factor 10 (Homo sapiens), sequence (O15520 whole entry, looked up): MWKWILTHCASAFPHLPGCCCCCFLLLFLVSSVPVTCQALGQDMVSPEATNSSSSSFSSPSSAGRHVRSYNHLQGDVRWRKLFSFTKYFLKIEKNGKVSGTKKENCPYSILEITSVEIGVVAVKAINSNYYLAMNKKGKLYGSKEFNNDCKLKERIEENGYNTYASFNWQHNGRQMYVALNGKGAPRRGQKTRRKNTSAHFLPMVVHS
Test [6] has as its system glycogen synthase kinase-3 (GSK3A per assay name; protocol says GSK3B). The test is described as follows: compounds binding glycogen synthase kinase-3 – biochemical, small-molecule microarray, 635 nm fluorescence, GSK3A, primary screen (AID 1103). Also: the record names both GSK3A and GSK3B. The following applies: fluorescence 635 nm, higher = more signal.
In test [7] the target is Epidermal growth factor receptor (Homo sapiens) (UniProt P00533). Kind of test: compounds binding epidermal growth factor receptor – biochemical, small-molecule microarray, 635 nm fluorescence, primary screen (AID 1104).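 Also: score merges 667 nm emission intensity with spot signal to noise over triplicate slides.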 Particulars: EGFR binding, higher = more signal.
Epidermal growth factor receptor (Homo sapiens), sequence (P00533 whole entry, looked up): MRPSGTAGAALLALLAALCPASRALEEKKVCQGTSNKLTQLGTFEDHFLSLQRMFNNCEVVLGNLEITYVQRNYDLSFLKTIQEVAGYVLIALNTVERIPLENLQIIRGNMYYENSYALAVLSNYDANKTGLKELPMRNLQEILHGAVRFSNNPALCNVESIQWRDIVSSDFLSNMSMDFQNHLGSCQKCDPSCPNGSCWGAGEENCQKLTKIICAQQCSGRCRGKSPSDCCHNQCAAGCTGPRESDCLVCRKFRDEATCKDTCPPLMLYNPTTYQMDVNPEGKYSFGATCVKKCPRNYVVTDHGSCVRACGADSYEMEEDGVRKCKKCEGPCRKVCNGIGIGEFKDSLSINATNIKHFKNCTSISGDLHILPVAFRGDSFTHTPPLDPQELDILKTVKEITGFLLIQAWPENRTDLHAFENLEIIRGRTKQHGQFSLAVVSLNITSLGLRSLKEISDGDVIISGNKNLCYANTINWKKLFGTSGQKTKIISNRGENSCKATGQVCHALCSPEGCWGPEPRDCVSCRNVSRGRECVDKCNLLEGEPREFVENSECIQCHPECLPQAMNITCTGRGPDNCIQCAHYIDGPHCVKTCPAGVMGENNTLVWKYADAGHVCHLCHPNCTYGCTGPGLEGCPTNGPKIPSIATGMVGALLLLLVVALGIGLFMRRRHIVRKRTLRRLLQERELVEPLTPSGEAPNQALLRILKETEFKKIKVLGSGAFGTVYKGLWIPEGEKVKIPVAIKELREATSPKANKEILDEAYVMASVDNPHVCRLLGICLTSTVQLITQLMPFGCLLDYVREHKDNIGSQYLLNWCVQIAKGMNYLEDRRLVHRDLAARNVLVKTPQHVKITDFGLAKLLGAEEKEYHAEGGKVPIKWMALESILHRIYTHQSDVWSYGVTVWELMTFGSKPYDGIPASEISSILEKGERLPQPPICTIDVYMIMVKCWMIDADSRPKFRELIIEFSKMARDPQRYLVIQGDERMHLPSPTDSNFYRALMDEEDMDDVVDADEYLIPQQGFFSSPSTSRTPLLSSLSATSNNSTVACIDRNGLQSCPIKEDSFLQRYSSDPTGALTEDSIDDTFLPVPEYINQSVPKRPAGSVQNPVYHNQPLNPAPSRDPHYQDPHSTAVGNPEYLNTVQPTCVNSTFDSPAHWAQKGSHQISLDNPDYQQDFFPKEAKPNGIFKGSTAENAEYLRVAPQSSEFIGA
The target of test [8] is Follistatin-related protein 3 (Homo sapiens) (UniProt O95633). The test is described as follows: compounds binding follistatin-related protein 3 – biochemical, small-molecule microarray, 635 nm fluorescence, primary screen (AID 1105).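 Also: score merges emission near 667 nm and signal to noise per printed spot across three slides.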 Particulars: FSTL3 binding, higher = more signal.
Follistatin-related protein 3 (Homo sapiens), sequence (O95633 whole entry, looked up): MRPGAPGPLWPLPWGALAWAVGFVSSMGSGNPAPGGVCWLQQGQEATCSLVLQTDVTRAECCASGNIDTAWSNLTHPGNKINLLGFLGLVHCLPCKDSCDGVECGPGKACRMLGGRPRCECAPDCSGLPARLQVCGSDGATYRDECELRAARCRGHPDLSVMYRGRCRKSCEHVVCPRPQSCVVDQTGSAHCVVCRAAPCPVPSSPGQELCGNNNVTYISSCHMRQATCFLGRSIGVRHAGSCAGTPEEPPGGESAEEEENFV
Test [9] has as its target Dickkopf-related protein 1 (Homo sapiens) (UniProt O94907). Kind of test: small molecules binding DKK1 protein – biochemical, small-molecule microarray, 635 nm fluorescence scan, primary screen (AID 1106).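 Also: score merges emission near 667 nm with signal to noise over three replicate slides.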 Particulars: higher = more signal.
Test [10] concerns Inhibin beta A chain (activin A). The test is described as follows: small molecules binding activin A – biochemical, small-molecule microarray, 635 nm fluorescence scan, primary screen (AID 1107).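 Also: mouse activin A protein probed at 4.33 µg/mL on printed slides; score merges bound-protein fluorescence near 667 nm with spot signal-to-noise.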 Particulars: INHBA, higher = more signal.
For test [11], the system named is Human papillomavirus type 1a protein E7 (residues 44-93). Kind of test: small molecules binding HPV E7 44-93 – biochemical, small-molecule microarray, residues 44-93, 635 nm fluorescence, primary screen (AID 1108).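 Also: E7 fragment applied at 1 µg/mL in TBST for 1 h at 4 C; score combines spot fluorescence with its signal to noise ratio.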 Particulars: fluorescence 635 nm, higher = more signal.
A short description of test [12]: hepatitis C replication reporter changes, two-sided – Huh7 cells, luciferase reporter, HCV replication inhibitor project, primary screen (AID 1109).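 Also: huh7 hepatoma cells harbouring a luciferase neomycin HCV replicon reporter; luciferase luminescence as measure of HCV replicon replication; test concentration not given here.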 The following applies: Huh7 HCV replicon luciferase reporter, 48 h; higher = more signal. On the technique in general: A reporter such as luciferase makes a cellular process visible.
Test [13] concerns the target Left-right determination factor 2 (Homo sapiens) (UniProt O00292). The test is described as follows: small molecules binding LEFTY2 protein – biochemical, small-molecule microarray, 635 nm fluorescence scan, primary screen (AID 1110). The following applies: higher = more signal.
Test [14] has as its target Calmodulin-1 (Homo sapiens) (UniProt P0DP23). Kind of test: small molecules binding calmodulin-1 with EGTA – biochemical, small-molecule microarray, Cy5-labelled CALM1, profiling panel (AID 1111).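 Also: labelled calmodulin applied in Tris saline Tween buffer holding calcium plus EGTA and DTT.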 Particulars: Cy5-CALM1 binding fluorescence, higher = more signal.
Test [15] shares this target. Kind of test: small molecules binding Ca-loaded calmodulin-1 – biochemical, small-molecule microarray, Cy5-labelled CALM1, plus calcium, artefact control for SMM control-protein annotation, profiling panel (AID 1112).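 Also: score merges spot fluorescence with signal to noise from triplicate slides.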 The following applies: Cy5-CALM1 binding fluorescence, higher = more signal.
Test [16] in a line: probe aWnt5a binding to arrayed compounds – biochemical, biotinylated probe, 635/667 nm fluorescence, primary screen (AID 1113).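 Also: score merges 667 nm fluorescence intensity with signal-to-noise per printed feature.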 Particulars: small-molecule microarray, higher = more signal.
A short description of test [17]: probe aShh binding to arrayed compounds – biochemical, biotinylated probe, 635/667 nm fluorescence, primary screen (AID 1114).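 Also: probe is biotin-labelled aShh protein from a stem cell growth factor screen; measures binding of labelled protein to compounds printed on the slide; score merges feature fluorescence at 667 nm with signal-to-noise.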 The following applies: small-molecule microarray, higher = more signal.
Test [18] is described as follows: probe aNog binding to arrayed compounds – biochemical, biotinylated probe, 635/667 nm fluorescence, primary screen (AID 1115).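 Also: probe is biotinylated aNog protein used at 0.15 µg/mL for 1 h at 4 C; z-score combines 667 nm fluorescence of each spot with its signal to noise.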 Particulars: small-molecule microarray, higher = more signal.
Test [19] deals with Torsin-1A-interacting protein 1 (Homo sapiens) (UniProt Q5JTV8). Kind of test: compound microarray binding of lysate hLAP1 – cell lysate, small-molecule microarray, COS7 lysate, 635/667 nm fluorescence, primary screen (AID 1116). The following applies: 635 nm fluorescence, higher = more signal.
Torsin-1A-interacting protein 1 (Homo sapiens), sequence (Q5JTV8 whole entry, looked up): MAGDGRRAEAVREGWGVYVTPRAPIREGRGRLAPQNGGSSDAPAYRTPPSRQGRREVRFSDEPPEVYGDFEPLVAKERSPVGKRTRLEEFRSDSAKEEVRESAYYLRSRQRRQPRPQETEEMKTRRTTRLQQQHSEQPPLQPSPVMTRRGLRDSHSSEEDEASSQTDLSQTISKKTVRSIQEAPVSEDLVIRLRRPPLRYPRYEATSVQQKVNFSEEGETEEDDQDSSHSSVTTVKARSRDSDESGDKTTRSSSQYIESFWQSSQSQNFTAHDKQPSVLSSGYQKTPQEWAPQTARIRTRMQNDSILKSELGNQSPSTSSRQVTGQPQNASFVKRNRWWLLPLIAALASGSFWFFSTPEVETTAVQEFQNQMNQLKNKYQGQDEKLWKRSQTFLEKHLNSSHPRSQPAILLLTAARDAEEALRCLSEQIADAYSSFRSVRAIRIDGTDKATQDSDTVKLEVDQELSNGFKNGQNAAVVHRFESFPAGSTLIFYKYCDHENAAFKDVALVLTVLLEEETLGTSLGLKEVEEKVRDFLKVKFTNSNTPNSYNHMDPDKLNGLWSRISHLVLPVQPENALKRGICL
For test [20], the target named is Alpha-bungarotoxin (Bungarus multicinctus) (UniProt P60615). Kind of test: compounds binding labelled alpha-BTX control protein – biochemical, small-molecule microarray, Alexa647 label, 635/667 nm fluorescence, artefact control for SMM control protein annotation, profiling panel (AID 1117). Particulars: alpha-BTX-A647 binding fluorescence, higher = more signal.
Alpha-bungarotoxin (Bungarus multicinctus), sequence (P60615 whole entry, looked up): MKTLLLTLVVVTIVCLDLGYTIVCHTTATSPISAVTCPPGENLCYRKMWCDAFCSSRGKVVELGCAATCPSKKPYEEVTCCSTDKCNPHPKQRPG

Structures are written as SMILES. The source made the active and inactive calls.

Left-right determination factor 2 (Homo sapiens), sequence (O00292 whole entry, looked up): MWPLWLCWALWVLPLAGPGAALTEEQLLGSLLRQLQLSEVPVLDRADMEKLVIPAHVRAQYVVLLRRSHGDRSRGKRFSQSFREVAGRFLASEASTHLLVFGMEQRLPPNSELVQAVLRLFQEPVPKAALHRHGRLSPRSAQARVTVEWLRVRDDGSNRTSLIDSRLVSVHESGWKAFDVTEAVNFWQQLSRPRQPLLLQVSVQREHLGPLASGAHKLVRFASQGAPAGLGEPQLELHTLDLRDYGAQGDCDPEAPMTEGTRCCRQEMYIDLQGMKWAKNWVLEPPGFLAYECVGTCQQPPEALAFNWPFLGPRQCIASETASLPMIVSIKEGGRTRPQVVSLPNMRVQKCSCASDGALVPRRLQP
Dickkopf-related protein 1 (Homo sapiens), sequence (O94907 whole entry, looked up): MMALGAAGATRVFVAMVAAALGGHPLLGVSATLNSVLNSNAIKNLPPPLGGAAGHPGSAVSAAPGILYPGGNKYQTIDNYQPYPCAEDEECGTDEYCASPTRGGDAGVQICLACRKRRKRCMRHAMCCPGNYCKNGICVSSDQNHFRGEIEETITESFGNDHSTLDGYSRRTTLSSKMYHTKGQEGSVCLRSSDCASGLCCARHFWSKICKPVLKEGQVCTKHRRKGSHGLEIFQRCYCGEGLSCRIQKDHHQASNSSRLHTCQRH

Consider `CC(C)(C)N1CC=CC23O[C@@H]4C=CCCOC(=O)C4[C@H]2C(=O)N(CCCCCCO)[C@@H]3C1=O` (stereo not given in full), for which the composite z-score in [1] is 1.34; in [2] it was 0.017; in test [3], 0.0876; in [5], -0.0479; in test [6] it was -0.404; in test [7], -1.09. Moreover, the composite z-score in test [8] was -0.63; in test [9], -0.983; in test [10], 0.406; in [11], 0.315; in [13], -0.807; in [14], -0.338. The composite z-score was 0.195 in test [15]; -0.167 in [16]; -0.352 in [17]; -0.0207 in [18]; 0.348 in test [19]; 1.07 in test [20]. For the same compound, the z-score is 0.416 (inactive) in test [4] and 0.0358 in test [12].

As for `C=CC[C@@]1(C(=O)OC)N=C(c2ccc(OCCCO)cc2)O[C@@H]1c1ccccc1N=[N+]=[N-]`, the composite z-score in [1] turned out to be 1.5; in [2], 0.6; in test [3], 1; in test [5] it was 1.32; in test [6], 1.32; in test [7] it was 1.38. For the same compound, the composite z-score in test [8] was found to be 1.22; in [9], 0.685; in [10], 0.767; in test [11] it was 1.48; in [13], 0.684; in [14] it was 0.17. The composite z-score in test [15] was -0.483; in test [16], 0.0433; in [17], 0.313; in [18] it was 0.604; in test [19] it was 1.66; in [20], 1.43. Besides, the z-score in test [4] is -1.61 (inactive); in [12], -0.992.

In the case of `O=C1O[C@@H](c2ccccc2)[C@@H](c2ccccc2)N2[C@@H](c3ccc(OCCO)cc3)[C@]3(C(=O)Nc4ccc(C#CC5(O)CCCCCC5)cc43)[C@@H](C(=O)O)[C@H]12`, the composite z-score was 1.46 in [1]; 0.623 in test [2]; 0.457 in test [3]; 0.372 in test [5]; 0.995 in test [6]; 0.146 in [7]. Further, the composite z-score is 0.401 in [8]; -0.0236 in test [9]; 0.2 in test [10]; 0.349 in [11]; 0.109 in test [13]; 1.29 in test [14]. Moreover, the composite z-score in test [15] is 1.03; in test [16], -0.0495; in test [17] it was 0.0902; in test [18] it was -0.0047; in test [19] it was 0.835; in [20], 0.987. Besides, the z-score was -0.702 (inactive) in test [4] and -0.687 in [12].

On to `N#Cc1ccc(NN2C(C(O)C3CC=CCC3)C=CC3C(=O)N(c4ccccc4)C(=O)C32)cc1` (stereo not given), for which the composite z-score in test [1] is 0.602; in test [2], 0.417; in test [3], 0.728; in [5] it was 1.09; in [6], 0.79; in test [7] it was 1.44. Besides, the composite z-score in test [8] is 1.38; in [9], -0.141; in test [10], 1.25; in [11], 1.48; in test [13], 0.0779; in [14], 0.0301. Moreover, the composite z-score in test [15] was -0.753; in [16], -0.13; in test [17] it was 0.0639; in test [18], 0.313; in test [19], 0.102; in [20], 1.17. The z-score in test [4] was 1.6 (inactive); in [12], -0.137.

Regarding `CCOC(=O)C[C@H]1[C@H](OC(=O)c2cc3ccccc3oc2=O)[C@@H](NC(=O)CC(C)C)c2cc(OCCCO)ccc2N1C(=O)Cc1ccc(OC)cc1`, the composite z-score in [1] is 0.621; in [2], -0.283; in test [3], -0.309; in test [5] it was 0.942; in test [6], 0.523; in [7], 0.145. Further, the composite z-score in test [8] is 0.91; in [9] it was 0.481; in test [10], -0.0372; in test [11], 0.653; in [13] it was 0.455; in test [14], -0.0388. The composite z-score was -0.61 in test [15]; -0.16 in test [16]; -0.206 in test [17]; -0.238 in test [18]; 0.571 in test [19]; -0.472 in test [20]. In addition, the values for the z-score in test [4] and in test [12] were -0.339 (inactive) and -0.0665, respectively.

In the case of `COC(=O)[C@@]1(Cc2ccccc2)[C@H]2c3cc(C(=O)N4CCCC4)n(Cc4ccc(OC)c(OC)c4)c3C[C@H]2CN1C(=O)c1ccccc1`, the composite z-score was 0.491 in test [1]; 1.14 in [2]; 1.2 in test [3]; 0.971 in test [5]; 1.06 in [6]; 0.122 in test [7]. Moreover, the composite z-score in test [8] was 0.985; in test [9] it was -0.823; in test [10], 0.763; in [11], 1.44; in test [13], -0.737; in test [14] it was 1.39. In addition, the composite z-score in [15] is 0.852; in [16], 0.421; in [17] it was 0.853; in test [18], 1.85; in test [19], 1.38; in [20] it was 0.315. Also, the results for the z-score in test [4] and in test [12] were -2.9 (inactive) and -2.27, respectively.
